# Assay results reported in the supplement of paper PMC7411054.
# Tests used:
# Settings in all cases: treatment time: 24 h
# HepG2-TUBA1B-RELA [1] = assay: lowest phenotypically active concentration; higher = less potent
# Summary of the method: (§1)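 Each of fifteen gene-edited A549, HepG2 and WPMY1 reporter lines, marked with BFP for segmentation and GFP and RFP/FusionRed, was treated in four wells at 0.3, 1, 3 or 9 µM for 24 h prior to live imaging. Normalisation of per-well live-cell features used solvent control wells. Deviation needed ≥3 of 4 wells beyond the 95th percentile of control Euclidean distances, and reproducibility needed a median replicate Pearson correlation above the 95th percentile of non-replicates. Both were required for phenotypic activity.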
# A549-ACTB-RAB5A = assay: phenotypically active (imaging signature differs from DMSO and reproducible) at any of 0.3-9 uM (binary (1 = active, 0 = inactive)); higher = active
# Summary of the method: as §1
# A549-CANX-COX4 = assay: as above
# Summary of the method: as §1
# A549-GM130-SQSTM1 = assay: as above
# Summary of the method: as §1
# A549-TP53BP1-CLTA = assay: as above
# Summary of the method: as §1
# A549-TUBA1B-RELA = assay: as above
# Summary of the method: as §1
# HepG2-ACTB-RAB5A = assay: as above
# Summary of the method: as §1
# HepG2-CANX-COX4 [2] = assay: as above
# Summary of the method: as §1
# HepG2-GM130-SQSTM1 [3] = assay: as above
# Summary of the method: as §1
# HepG2-TP53BP1-CLTA = assay: as above
# Summary of the method: as §1
# HepG2-TUBA1B-RELA [4] = assay: as above
# Summary of the method: as §1
# WPMY1-ACTB-RAB5A [5] = assay: as above
# Summary of the method: as §1
# WPMY1-CANX-COX4 = assay: as above
# Summary of the method: as §1
# WPMY1-GM130-SQSTM1 [6] = assay: as above
# Summary of the method: as §1
# WPMY1-TP53BP1-CLTA = assay: as above
# Summary of the method: as §1
# WPMY1-TUBA1B-RELA = assay: as above
# Summary of the method: as §1
# HepG2-GM130-SQSTM1 [7] = assay: lowest phenotypically active concentration; higher = less potent
# Summary of the method: as §1
# HepG2-CANX-COX4 [8] = assay: as above
# Summary of the method: as §1
# WPMY1-GM130-SQSTM1 [9] = assay: as above
# Summary of the method: as §1
# WPMY1-ACTB-RAB5A [10] = assay: as above
# Summary of the method: as §1
Compound,lowest phenotypically active concentration (HepG2-TUBA1B-RELA [1]),phenotypically active (A549-ACTB-RAB5A),phenotypically active (A549-CANX-COX4),phenotypically active (A549-GM130-SQSTM1),phenotypically active (A549-TP53BP1-CLTA),phenotypically active (A549-TUBA1B-RELA),phenotypically active (HepG2-ACTB-RAB5A),phenotypically active (HepG2-CANX-COX4 [2]),phenotypically active (HepG2-GM130-SQSTM1 [3]),phenotypically active (HepG2-TP53BP1-CLTA),phenotypically active (HepG2-TUBA1B-RELA [4]),phenotypically active (WPMY1-ACTB-RAB5A [5]),phenotypically active (WPMY1-CANX-COX4),phenotypically active (WPMY1-GM130-SQSTM1 [6]),phenotypically active (WPMY1-TP53BP1-CLTA),phenotypically active (WPMY1-TUBA1B-RELA),lowest phenotypically active concentration (HepG2-GM130-SQSTM1 [7]),lowest phenotypically active concentration (HepG2-CANX-COX4 [8]),lowest phenotypically active concentration (WPMY1-GM130-SQSTM1 [9]),lowest phenotypically active concentration (WPMY1-ACTB-RAB5A [10])
COCCCOc1ccnc(CS(=O)c2nc3ccccc3[nH]2)c1C (stereo unspecified) [rabeprazole],9 µM,0 (inactive),0 (inactive),0 (inactive),0 (inactive),0 (inactive),1 (active),0 (inactive),0 (inactive),0 (inactive),1 (active),0 (inactive),0 (inactive),0 (inactive),0 (inactive),0 (inactive),–,–,–,–
CC(C)N(CCCNC(=O)Nc1ccc(C(C)(C)C)cc1)C[C@H]1O[C@@H](n2ccc3c(N)ncnc32)[C@H](O)[C@@H]1O,≤ 0.3 µM,0 (inactive),0 (inactive),0 (inactive),0 (inactive),0 (inactive),1 (active),0 (inactive),1 (active),1 (active),1 (active),0 (inactive),0 (inactive),0 (inactive),0 (inactive),1 (active),≤ 0.3 µM,–,–,–
CNC(=C[N+](=O)[O-])NCCSCc1ccc(CN(C)C)o1 [ranitidine],–,0 (inactive),0 (inactive),0 (inactive),0 (inactive),0 (inactive),0 (inactive),0 (inactive),1 (active),0 (inactive),0 (inactive),0 (inactive),0 (inactive),0 (inactive),0 (inactive),0 (inactive),1 µM,–,–,–
CCc1c(C(=O)Nc2cc(S(=O)(=O)N(CC)CC)ccc2O)[nH]c(C)c1C(C)=O,–,0 (inactive),0 (inactive),0 (inactive),0 (inactive),0 (inactive),1 (active),1 (active),0 (inactive),0 (inactive),0 (inactive),0 (inactive),0 (inactive),1 (active),0 (inactive),0 (inactive),–,9 µM,9 µM,–
O=C(Nc1ccccc1)N1CCN(c2nc(-c3ccccc3)ns2)CC1,9 µM,0 (inactive),0 (inactive),0 (inactive),0 (inactive),0 (inactive),0 (inactive),1 (active),0 (inactive),1 (active),1 (active),0 (inactive),0 (inactive),1 (active),0 (inactive),0 (inactive),–,9 µM,9 µM,–
CC(C)[C@@H](C)/C=C/[C@@H](C)[C@H]1CC[C@H]2C3=CC=C4C[C@@H](O)CC[C@]4(C)[C@H]3CC[C@]12C [Ergosterine],–,0 (inactive),0 (inactive),1 (active),0 (inactive),1 (active),0 (inactive),0 (inactive),1 (active),0 (inactive),0 (inactive),0 (inactive),0 (inactive),0 (inactive),0 (inactive),0 (inactive),9 µM,–,–,–
O=C(O)COc1ccc(Br)cc1/C=C1\SC(=S)N(Cc2cccnc2)C1=O,–,0 (inactive),0 (inactive),1 (active),0 (inactive),0 (inactive),0 (inactive),0 (inactive),1 (active),0 (inactive),0 (inactive),0 (inactive),0 (inactive),1 (active),0 (inactive),0 (inactive),3 µM,–,3 µM,–
NS(=O)(=O)c1cc2c(cc1C(F)(F)F)NC(Cc1ccccc1)NS2(=O)=O (stereo unspecified) [bendroflumethiazide],–,0 (inactive),0 (inactive),0 (inactive),0 (inactive),0 (inactive),0 (inactive),1 (active),0 (inactive),0 (inactive),0 (inactive),0 (inactive),0 (inactive),0 (inactive),0 (inactive),0 (inactive),–,3 µM,–,–
COc1cc(-c2cn(C)c(=O)c3cnccc23)c(OC)cc1CN(C)C,9 µM,0 (inactive),0 (inactive),0 (inactive),1 (active),0 (inactive),1 (active),0 (inactive),1 (active),0 (inactive),1 (active),0 (inactive),0 (inactive),0 (inactive),0 (inactive),1 (active),9 µM,–,–,–
C[C@H](NC(=O)c1sccc1OCc1ccc(Cl)cc1)c1ccccc1,–,0 (inactive),0 (inactive),0 (inactive),1 (active),0 (inactive),0 (inactive),0 (inactive),0 (inactive),0 (inactive),0 (inactive),1 (active),0 (inactive),1 (active),1 (active),0 (inactive),–,–,3 µM,≤ 0.3 µM
COc1ccc(CC2c3cc(OC)c(OC)cc3CC[N+]2(C)CCC(=O)OCCCCCOC(=O)CC[N+]2(C)CCc3cc(OC)c(OC)cc3C2Cc2ccc(OC)c(OC)c2)cc1OC (stereo unspecified) [Atracurium besilate],–,0 (inactive),0 (inactive),0 (inactive),0 (inactive),0 (inactive),0 (inactive),1 (active),1 (active),0 (inactive),0 (inactive),1 (active),0 (inactive),1 (active),0 (inactive),0 (inactive),3 µM,9 µM,9 µM,3 µM
